The source of these data is PubChem BioAssay AID624331 (National Center for Advancing Translational Sciences (NCATS), 2012).

Each structure is given as a SMILES string. Results filed as inconclusive are left out. A call without a number means that no potency is given here. The source made the active and inactive calls. Calls follow the shape of the dose curve; as a rule, active = well fitted activation curve with a large enough effect; inconclusive = small, poorly fitted or top-dose-only effect; inactive = no such curve, though single readings can be large or run the other way.

This experiment is described as follows: qHTS assay for re-activators of p53 using a Luc reporter: Hit Validation with no p53 Expressed. The following applies: p53-null cells, luciferase reporter counter-screen; series mostly up to 46.1 µM. An outline of the steps: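 Without p53 expression, cells (1000/well, Opti-MEM + 10% FBS) were exposed 24 h at 37 deg C to compounds in a 1:5 series from 10 mM stock (top 46.1 µM in well). Luminescent signal read 10 min after Amplite addition; actives flag unspecific activation.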
Take `CCC(=O)Nc1cccc(NC(=S)NC(=O)c2ccc(Cl)cc2)c1`: the Potency result was “inactive”.

As to `N#Cc1cc2c(nc1SCC(=O)Nc1nccs1)CCCCC2`, the Potency result is “inactive”.

In the case of `O=C(CCS(=O)(=O)c1ccccc1)Nc1nc2c(s1)CCCC2`, the Potency result was “inactive”.

For `CN(Cc1ccccc1)c1ncnc2ccc(Br)cc12`, the Potency result is “inactive”.

On to `CCOc1ccc(OCc2cccc(C(=O)N3CCCC3)c2)cc1`, for which the Potency result is “inactive”.

For the compound `O=C(/C=C/c1ccco1)Nc1ccccn1`, the Potency entry is “inactive”.

As for `CC(C)NC(=S)N1CCN(S(C)(=O)=O)CC1`, the Potency entry was “inactive”.

Turning to `COc1ccc2cc(C3(C)NC(=O)N(CC(=O)Nc4c(C)n(C)n(-c5ccccc5)c4=O)C3=O)ccc2c1` (centres undefined), the Potency result is “inactive”.

In the case of `COc1cc(C(=S)N2CCOCC2)ccc1OC(=O)c1ccccc1C`, the Potency entry is “inactive”.

For `CC(C)N1CCc2c(sc(NC(=S)NC(=O)c3ccccc3)c2C#N)C1`, the Potency entry is “inactive”.

Turning to `O=C1c2cccc3cc([N+](=O)[O-])cc(c23)C(=O)N1CCN1CCCC1`, the Potency entry was “inactive”.

Turning to `CCOC(=O)NC1(Nc2ccc(C)cc2)Oc2ccccc2O1`, the Potency entry is “inactive”.

`COc1cc(C(C)=O)ccc1Oc1ncnc2c1cnn2-c1ccc(F)cc1`: the Potency result is “inactive”.

On to `O=C(/C=C/c1cccs1)Nc1ccc(Br)cn1`, for which the Potency entry was “inactive”.

As to `O=C(CSc1ccccc1)Nc1ccc(-c2nc3ccccc3[nH]2)cc1`, the Potency result is “inactive”.

Take `Cc1nn(-c2ccccc2)c(N2CCCC2)c1/C=N/NC(=O)c1cc(-c2ccccc2)nc2ccccc12`: the Potency result was “inactive”.

In the case of `Cc1ccc(OCC(=O)c2cc(C)n(C3CC3)c2C)c([N+](=O)[O-])n1`, the Potency entry is “inactive”.

On to `O=C(O)C1CC(=O)N(c2ccc(Br)cc2)C1` (centres undefined), for which the Potency entry was “inactive”.

For the compound `COc1ccc2oc(-c3cccc(NC(=O)CSc4ccc(Cl)cc4)c3)nc2c1`, the Potency result was “inactive”.

For `CCC(Sc1nc2ccccc2c(=O)n1CCN1CCOCC1)C(=O)NCc1cccnc1` (centres undefined), the Potency entry is “inactive”.

Regarding `Cc1c(/C(O)=C2/C(=O)C(=O)N(CCN3CCOCC3)C2c2cccs2)cnn1-c1ccccc1` (centres undefined), the Potency entry is “inactive”.

For the compound `Cc1ccc(-c2nnc(SCC(=O)Nc3ccccc3F)o2)cc1`, the Potency result was “inactive”.

In the case of `COc1cccc(C(=O)c2sc(NC(C)C)nc2N)c1`, the Potency result is “inactive”.

In the case of `O=C(N/N=C/c1cn(-c2ccccc2)nc1-c1cc2ccccc2o1)c1ccccc1Br`, the Potency result was “inactive”.

Regarding `CCC(=O)Nc1ccc2oc(-c3cccc(C)c3)nc2c1`, the Potency result was “inactive”.

Turning to `COC(=O)C1=C(C(=O)c2ccccc2)C(c2ccc(OC)c(OC)c2)Nc2nnnn21` (centres undefined), the Potency result was “inactive”.

For `N#Cc1c(NC(=O)/C=C/c2ccco2)sc2c1CCCC2`, the Potency entry is “inactive”.

Regarding `CCc1ccc2[nH]c(=O)c(CN(CCN(CC)CC)C(=O)NC3CCCCC3)cc2c1`, the Potency entry is “inactive”.

Regarding `CC(C)(C)c1ccc(NC(=O)COC(=O)c2ccc(NS(=O)(=O)c3ccc(F)c(F)c3)cc2)cc1`, the Potency entry is “inactive”.

On to `CC1CC1C(=O)Nc1nc2ccc(S(C)(=O)=O)cc2s1` (centres undefined), for which the Potency result is “inactive”.

In the case of `CCc1ccc(C(=O)Nc2nc3ccccc3[nH]2)cc1`, the Potency result is “inactive”.

As for `CCCCn1c(/C=N/Nc2nc3ccccc3[nH]2)nc2ccccc21`, the Potency entry was “inactive”.

For the compound `Cc1ccc(C(=O)NCC(=O)N2CCCCCC2)cc1`, the Potency entry is “inactive”.

Turning to `C/C(Cn1nnc([N+](=O)[O-])n1)=N\NC(=O)c1ccc(C)cc1`, the Potency result is “inactive”.

Take `ON=C1c2cc(OCCN3CCCCC3)ccc2-c2ccc(OCCN3CCCCC3)cc21`: the Potency result is “inactive”.

For `Cc1cccc(Nc2cc(=O)[nH]c(=O)[nH]2)c1C`, the Potency entry was “inactive”.

Consider `CCOc1ccc(-c2cnc3ccccc3n2)cc1`, for which the Potency result is “inactive”.

Take `CN1CCN(c2ncnc3c2cnn3-c2ccc(Cl)cc2)CC1`: the Potency entry is “inactive”.

For `O=c1oc(-c2ccc(O)c(O)c2)cc2cc(O)cc(O)c12`, the Potency result is “inactive”.
